Here are results for 64 compounds from PubChem BioAssay AID504467 (National Center for Advancing Translational Sciences (NCATS), 2011).

Screen size: about 330,000 compounds; about 7,700 (2.3%) were called active. Not shown: some 26% with an inconclusive outcome. The sample as a whole holds a higher share of actives than the screen did. A number with no mark means an inactive call. Calls come from the whole dose curve; as a rule, active = well fitted inhibition curve with a large enough effect; inconclusive = small, poorly fitted or top-dose-only effect, or effect the other way; inactive = flat fitted curve, though single readings scatter.
% is set by controls: 0 for no effect and ±100 for the full control effect; potency is the fitted concentration of half-maximal effect.

This assay can be described thus: qHTS screen for small molecules that inhibit ELG1-dependent DNA repair in human embryonic kidney (HEK293T) cells expressing luciferase-tagged ELG1. Note: nearly all actives have a fitted effect of over 55% in size. The conditions noted are these: HEK293T ELG1-luciferase reporter, luminescence, 16 h, DNA damage induced by 5-fluorouridine; series mostly up to 46.1 µM; activity change, negative = inhibition: at the top concentration. Put shortly:
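In this reporter screen, reduction of luminescence relative to DMSO vehicle indicated activity. Compounds and 5-fluorouridine were added together to 2,000 cells per well, incubated for 16 hr at 37 °C, then developed with ONE-Glo.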
(Quantitative high-throughput screening tests each substance at several concentrations.)
With `Cc1cc(C)n(-c2nc(C(F)(F)F)nc3ccccc23)n1`, the “activity change, negative = inhibition” value was -2.14%.
The same measure, in the same setting: for `CCC1Nc2ncnc(N3CCN(c4ccccc4)CC3)c2N(Cc2ccc(Cl)cc2)C1=O` (centres undefined) the value was -0.364%.
Regarding `CCCNC(=O)CSc1nc(Cc2ccccc2)nc2ccccc12`, the “activity change, negative = inhibition” value is -13.7%.
Still for that read-out and setting: in the case of `O=C(NC(=S)Nc1ccccc1N1CCCCC1)c1ccc(F)cc1` it was 3.01%.
With `O=c1oc(-c2ccccc2NS(=O)(=O)c2ccc(Cl)cc2)nc2ccccc12`, the Potency is 14.6 µM (active).
For `Cc1nnc(N/N=C/c2ccccn2)[nH]c1=O`, the Potency was 0.92 µM (active).
On to `COc1ccccc1CNC(=O)COn1nnc2ccc(S(=O)(=O)N3CCOCC3)cc21`, for which the “activity change, negative = inhibition” value is -1.32%.
Turning to `O=[N+]([O-])c1ccccc1Nc1ccc(O)cc1`, the “activity change, negative = inhibition” value is -19%.
Turning to `CCCN1C2CCCC1CC(NC(=O)c1cccc(OC)c1)C2` (centres undefined), the “activity change, negative = inhibition” value is -8.9%.
With `CC[C@]12c3[nH]c4cc(CCC(=O)N(C)C)ccc4c3CCN1C(=O)[C@@H](CC(=O)NCCCn1ccnc1)C[C@@H]2C(=O)N1CCN(C(=O)C2CC2)CC1`, the “activity change, negative = inhibition” value is 20.4%.
`COc1ccc(NC(=O)c2cccc(NC(=O)c3ccco3)c2)c(OC)c1`: the Potency was 18.4 µM (active).
As for `N#Cc1c(NC(=O)CCCN2C(=O)c3ccccc3C2=O)oc(-c2ccccc2)c1-c1ccccc1`, the Potency is 7.94 µM (active).
For the compound `NC(=O)Nc1ccc(C(=O)OCC(=O)NC2CCCc3ccccc32)cc1` (centres undefined), the “activity change, negative = inhibition” value was 3.15%.
As for `Cc1ccc(C)c(OCCC(=O)Nc2cccc(S(=O)(=O)N3CCCC3)c2)c1`, the Potency result was “inactive”.
Take `Cc1ccc(S(=O)(=O)N(C)CC(=O)NCC(c2ccc(F)cc2)N2CCOCC2)cc1` (centres undefined): the “activity change, negative = inhibition” value was 1.93%.
In the case of `Cc1ccc(OCCC(=O)OCC(=O)N2c3ccccc3NC(=O)C2(C)C)cc1`, the “activity change, negative = inhibition” value is 0.622%.
Same read-out and setting: in the case of `O=C(COc1ccc(Br)cc1F)NCC1(N2CCCCC2)CCCCC1` it was 7.66%.
On the same count and under the same terms, in the case of `COc1ccc(C)cc1NC(=O)CN1c2cccc3cccc(c23)S1(=O)=O` it was -27.2%.
Same read-out and setting: in the case of `CCOC(=O)C1CCN(Cc2ccc(-c3ccccc3)cc2)CC1` it was 1.34%.
Regarding `Cc1nc(C(=O)Nc2ccc(Cl)cc2)sc1C1(C)CC(c2ccccc2)=NO1` (centres undefined), the Potency is 18.3 µM (active).
Turning to `O=C1OC[C@@H]2CCCN2C(=O)[C@H](CC(=O)N(CCO)Cc2ccccc2)C/C=C\CC[C@@H]1Cc1ccc(F)cc1`, the “activity change, negative = inhibition” value is 7.5%.
Regarding `Cn1nc(-c2ccc(Cl)cc2)c2cc(C(=O)NCc3ccco3)sc21`, the Potency is 25.9 µM (active).
With `COC(=O)c1ccc(NC(=O)C23CC4CC(C2)CC(n2cnc(Cl)n2)(C4)C3)cc1`, the Potency is 5.8 µM (active).
As for `CC(C)c1nc(N2CCOCC2)c(C#N)c2c1COC(C)(C)C2`, the “activity change, negative = inhibition” value was -8.03%.
Turning to `COc1cccc(/C=C2\Sc3ccc(C(=O)NCC4CCCO4)cc3N(C)C2=O)c1` (centres undefined), the Potency was 20.6 µM (active).
With `CC(C)C(NC(=O)c1c(F)cccc1F)C(=O)NCc1ccncc1` (centres undefined), the “activity change, negative = inhibition” value was -10.4%.
On the same count and under the same terms, in the case of `CCOc1ccccc1OCC(=O)Nc1ccccc1C(=O)NC1CC1` it was -13.3%.
With `CCOc1ccc(NC(=O)CSc2nc3c(c(=O)n2-c2ccccc2OC)SCC3)cc1`, the “activity change, negative = inhibition” value was -1.1%.
The same measure, in the same setting: in the case of `CCOCc1c(C(=O)N2CCN(Cc3ccc(Br)s3)CC2)oc2ccccc12` it was -5.2%; in that of `CCOC(=O)N1CCN(C(=O)c2cn(C)c3ccc(S(=O)(=O)N(CC)CC)cc3c2=O)CC1`, 0.556%.
For `O=C(NCCCN1CCCCC1)C1CCCN(c2ncnc3c2nc2n3CCCCC2)C1` (centres undefined), the “activity change, negative = inhibition” value was -0.877%.
Same read-out and setting: for `CCn1c(Cc2ccc(OC)cc2)nnc1SCC(=O)Nc1ccc(N2CCOCC2)cc1` the value was 6.69%; for `CCCCN(C(=O)C1CCC1)c1c(N)n(Cc2ccccc2)c(=O)[nH]c1=O`, 9.17%; for `COc1ccccc1-n1cnc2cc(C(=O)NCC3CCCO3)ccc21` (centres undefined), 11.5%.
Still for that read-out and setting: in the case of `OC(COc1ccccc1)Cn1cc(Br)cn1` (centres undefined) it was 11.2%; in that of `CC(C)C[C@H]1CN=C(Nc2ccccc2)N1CC1CCCCC1`, -13.2%.
For the compound `Cc1ccccc1CSCCNC(=O)c1ccc(Cl)c(S(=O)(=O)N2CCOCC2)c1`, the Potency was 18.4 µM (active).
With `CCn1c(SCC(=O)Nc2ccccc2F)nc2c(c1=O)SC(C)C2` (centres undefined), the “activity change, negative = inhibition” value was -13.6%.
Turning to `O=C(c1cn(-c2ccccc2)nc1-c1cccnc1)N1CCCCC1`, the “activity change, negative = inhibition” value was -0.348%.
Still for that read-out and setting: in the case of `Cc1cccc(NS(=O)(=O)c2ccc(C)c(C(=O)NCc3cccnc3)c2)c1` it was -4.62%; in that of `Cc1ccc(C)c(C(=O)COC(=O)Cn2[nH]c(=O)c3ccccc3c2=O)c1`, -0.316%.
On to `Cc1cc(C(=O)OC(C)C(=O)Nc2cccc(S(=O)(=O)N3CCOCC3)c2)c(C)o1` (centres undefined), for which the “activity change, negative = inhibition” value was -16.8%.
Regarding `O=C(CCS(=O)(=O)Cc1ccccc1)Nc1ccc2c(c1)OCCO2`, the “activity change, negative = inhibition” value is 21.4%.
Still for that read-out and setting: for `CCC(=O)Nc1ccc(S(=O)(=O)Nc2c(NC)c3ccccc3oc2=O)cc1` the value was -11.8%; for `CN1CCN(c2nc(Nc3ccc(O)cc3)nc3ccccc23)CC1`, 17.4%; for `COC(=O)c1cc(S(=O)(=O)N2CCN(c3cc(C)ccc3C)CC2)c[nH]1`, -6.27%.
Take `COc1cc(C(=O)OC(C)C(=O)NCC2CCCCC2)cc(NC(=O)c2ccco2)c1OC` (centres undefined): the Potency is 11.6 µM (active).
For the compound `Cc1ccc(C)c(-c2nnc(NC(=O)CS(=O)(=O)c3ccccc3)o2)c1`, the “activity change, negative = inhibition” value was -2.86%.
`COC(=O)c1cccc(C(=O)N2CCC(CCC(=O)NCc3ccc(F)cc3)CC2)c1`: the “activity change, negative = inhibition” value was -2.27%.
As for `CC(NC(=O)c1ccccc1F)c1cccc2ccccc12` (centres undefined), the “activity change, negative = inhibition” value is 18.6%.
For the compound `CC(C)(C)c1ccc(Oc2ccc(N)cc2)cc1`, the Potency is 7.31 µM (active).
Take `CCOc1ccccc1NC(=O)CCS(=O)(=O)c1cccc2nsnc12`: the “activity change, negative = inhibition” value was -1.26%.
On to `CCc1nc(N2CCN(c3nc(C)cc(C)n3)CC2)c2oc3ccccc3c2n1`, for which the “activity change, negative = inhibition” value is 5.17%.
For the compound `O=C(c1ccccc1-c1ccccc1)N1CCOCC1`, the “activity change, negative = inhibition” value was 1.69%.
Regarding `CCC1CCCCN1C(=O)CSc1nc2c(c(=O)n1C)SC(C)C2` (centres undefined), the “activity change, negative = inhibition” value was -8.54%.
Take `Cc1ccc(NC(=O)C2CC2)cc1S(=O)(=O)N1CCOCC1`: the “activity change, negative = inhibition” value is -2.57%.
As to `Oc1ccc2ccccc2c1C=Nc1ccccc1`, the “activity change, negative = inhibition” value is 4.96%.
As to `CC(C)C(NC(=O)c1c(F)cccc1F)C(=O)NNC(=O)c1ccccc1` (centres undefined), the “activity change, negative = inhibition” value was 16.2%.
Same read-out and setting: in the case of `COc1ccc(/C=C(/NC(=O)c2ccccc2)C(=O)Nc2cccc(C(=O)O)c2)cc1` it was -13.3%; in that of `O=C(Nc1ccccc1N1CCCC1)c1ccc(F)c(S(=O)(=O)N2CCOCC2)c1`, 6.03%; in that of `CC[C@]12c3[nH]c4ccc(Cl)cc4c3CCN1C(=O)[C@@H](CC(=O)NCCCOC)C[C@@H]2C(=O)N1CCN(C(=O)C2CC2)CC1`, -3.04%.
Turning to `COc1ccc(-c2ccc(Nc3ccc(S(=O)(=O)N4CCCC4)cc3)nn2)cc1OC`, the Potency is 23.1 µM (active).
For `CC1CCN(C(=O)c2cccc(S(=O)(=O)N3CCCc4ccccc43)c2)CC1`, the “activity change, negative = inhibition” value was 16%.
In the case of `COc1ccc(-c2cc(C(F)(F)F)nc(S(C)(=O)=O)n2)cc1OC`, the Potency was 20.6 µM (active).
